Consider 19 compounds from the supplement of paper PMC11219838.

Values without a mark were called inactive.

The test system of this experiment is Caenorhabditis elegans L1 (N2). Briefly: survival and reproduction score of C. elegans L1 (0: 0-10 living worms, 1: 11-20, 2: 21-50, 3: >50, 4: overgrown) (score 0-4); higher = more worms, less nematicidal, active = 1 or less; extreme values may be limits of the assay. The settings on record: 60 µM; 6 days; temperature: 20 °C. Summed up: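 Worm survival and reproduction were recorded as an ordinal score of living worms per well, read under a dissection microscope. Each 96-well well held about 20 synchronized C. elegans N2 L1s with E. coli HB101 in liquid NGM and compound at 60 µM final (0.6% v/v DMSO), sealed and shaken at 200 rpm, 20 °C, for 6 days. Scores ranged from 0 (0–10 worms) to 4 (overgrown, starved) and were the mean of two biological replicates.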
On to `CCOc1ccccc1NC(=O)CSc1nnc(-c2ccco2)o1`, for which the “survival and reproduction score” value was 4.

As for `Clc1ccc(SCc2nc(-c3cccnc3)no2)cc1`, the “survival and reproduction score” value was 2.5.

Take `COc1ccc(-c2noc(-c3cccc(Br)c3)n2)cc1`: the “survival and reproduction score” value was 4.

For the compound `CCOc1nc(-c2ccc(C)cc2)ccc1-c1noc(-c2ccc(F)cc2)n1`, the “survival and reproduction score” value is 2.

As for `Cc1ccc(OCc2nc(-c3ccccc3Cl)no2)cc1C`, the “survival and reproduction score” value was 2.

`CC(C)(C)c1ccc(-c2noc(COc3ccccc3)n2)cc1`: the “survival and reproduction score” value is 4.

`CCOc1ccccc1-c1nc(-c2cccc(C)c2)no1`: the “survival and reproduction score” value was 4.

Consider `Cc1ccc(-c2noc(COc3ccccc3Cl)n2)cc1`, for which the “survival and reproduction score” value was 4.

With `Cc1ccc(-c2nnc(SCC(=O)Nc3ccccc3)o2)cc1`, the “survival and reproduction score” value is 4.

With `COc1ccc(-c2noc(COc3ccc(C)c(C)c3)n2)cc1`, the “survival and reproduction score” value is 4.

With `CC(C)c1ccc(NC(=O)CSc2nnc(-c3ccc(Br)cc3)o2)cc1`, the “survival and reproduction score” value was 4.

`CCC(=O)Nc1ccccc1-c1nc(-c2cccnc2)no1`: the “survival and reproduction score” value is 4.

As for `O=C(Nc1ccc(-c2noc(-c3ccc(F)cc3)n2)cc1)c1ccc(Br)o1`, the “survival and reproduction score” value was 1 (active).

On to `CCOc1ccc(-c2nc(-c3cccnc3)no2)cc1OCC`, for which the “survival and reproduction score” value was 4.

Take `O=C(Nc1ccc(-c2noc(-c3ccccn3)n2)cc1)c1cccc(Cl)c1`: the “survival and reproduction score” value is 4.

As for `CCOc1ccccc1-c1nnc(SCc2ccc(C(=O)OC)o2)o1`, the “survival and reproduction score” value was 4.

Turning to `Brc1ccc(-c2noc(-c3ccc(Br)o3)n2)o1`, the “survival and reproduction score” value was 0.5 (active).

Consider `Clc1cc(Br)ccc1OCc1nc(-c2ccncc2)no1`, for which the “survival and reproduction score” value was 4.

Take `COc1ccc(OC(C)c2nc(-c3cccnc3)no2)cc1` (centres undefined): the “survival and reproduction score” value was 4.
